# Experimental data reported in PubChem BioAssay AID750 (Sanford-Burnham Center for Chemical Genomics, 2007).
# The campaign covered roughly 86,000 compounds. About 140 (0.16%) were called active. What follows is part of a selection rich in actives, with near analogues and random picks from the rest. Values without a mark were called inactive.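 Rule for the calls: active = activation factor of at least 2 for MT1-MMP transcription at 10 µM; inactive = the rest.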
# Assay: MT1-MMP promoter reporter activation – cell-based, luciferase luminescence, primary screen (AID 750)
# Settings: HT1080 MT1-MMP promoter luciferase reporter, overnight, at 10 µM, active compounds read high
row,SMILES,activation factor
1,O=C(OC1CCCCC1=O)c1cccc(S(=O)(=O)NCc2ccccc2)c1 (stereo not drawn),1.2
2,CC1=CC(C)(C)NC(=S)N1c1ccccc1,1.1
3,CCCNC(=O)c1ccc(Cl)c(Cl)c1,1
4,Cc1nn(C)cc1CNC(=O)Nc1ccc(Cl)cc1,1.7
5,COc1cccc(NC(=O)CN2CCN(c3nc(-c4cccc(OC)c4)cs3)CC2)c1,1.2
6,COc1ccc(-c2oc(/N=C/N3CCCC3)c(C#N)c2-c2ccc(OC)cc2)cc1,1.1
7,COc1ccc(CN(C(=O)CSc2nnc(-c3ccc(OC)c(OC)c3)o2)c2ccc(F)cc2)cc1,1.2
8,Cc1cc(NC(=O)CSc2nnc(-c3ccc(Cl)s3)o2)no1,1.1
9,COc1ccc(C2=Nc3cc(C)ccc3OC2)cc1,0.9
10,O=C(/C=C/c1ccc(Cl)cc1Cl)c1cccnc1,1
11,COc1ccc(CN(Cc2ccco2)S(=O)(=O)c2ccc(S(=O)(=O)N3CCCC3)cc2)cc1,1
12,COC(=O)C1CCN(CC(N)=O)CC1,1.1
13,CCc1ccc(CNC(=O)C2CCCN(c3nc4ccccc4o3)C2)cc1 (stereo not drawn),1.1
14,CC(C)OC(=O)CN1C(=O)C(=O)c2ccccc21,1.3
15,CCOC(=O)C1=C(C)NC(=O)NC1c1ccccc1 (stereo not drawn),1.1
16,Cc1ccc(C(CC(=O)O)Nc2nc(N3CCCCC3)nc(N3CCCCC3)n2)cc1 (stereo not drawn),2 (active)
17,COC(=O)CSc1nc2c(c(C3CC=CCC3)c1C#N)CCC2 (stereo not drawn),1
18,OC(CN1C2=NCCCN2c2ccccc21)c1ccc(Br)cc1 (stereo not drawn),1.2
19,c1ccc(C(c2ccccc2)N2CCN(Cc3nnnn3C3CCCCC3)CC2)cc1,2 (active)
20,CC1CN(S(=O)(=O)c2ccccc2)C(C)CN1S(=O)(=O)c1ccccc1 (stereo not drawn),1.3
21,Cc1ccc(C2(C(F)(F)F)N=C3Sc4cc(C)cc(C)c4N3C(=O)N2)cc1 (stereo not drawn),1.1
22,C=C(C)CNC(=S)/N=c1\scc(C)n1CC,1.3
23,CCOc1ccc(-c2nc(C)sc2CC(=O)O)cc1,1
24,CCS(=O)(=O)Nc1ccc(C2=NN(S(=O)(=O)c3ccc(F)cc3)C(c3ccco3)C2)cc1 (stereo not drawn),1.1
25,CC(C)CCSc1ncnc2c1oc1nc3c(cc12)COC(C)(C)C3,1.1
26,Cc1ccc(S(=O)(=O)Nc2nc(C)cc(-n3nc(C)cc3C)n2)cc1,1
27,COc1ccccc1NC(=O)CSc1nnc(C)n1CC1CCCO1 (stereo not drawn),1.1
28,COc1ccc(C)cc1NC(=O)CCS(=O)(=O)c1cccc2nonc12,1
